Results as given in PubChem BioAssay (NCI).
About 83,000 compounds went through this panel and 20% of them were active in at least one assay; those are over-represented in the sample as a whole.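 Testing used 96-well plates and a 48-hour single-concentration exposure. Example: -40 means 40% of the starting cells died.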 A number with no mark means an inactive call. Active and inactive are the calls of the source. How the source made its calls: active means growth percent below 10; inactive means the rest.

Experiments:
Experiment in all cases: NCI-60 one-dose screen, 48 h (100 = growth as untreated, 0 = no growth, -100 = all killed)
Details in all cases: 10 µM unless noted
SK-MEL-2 melanoma = tested on: SK-MEL-2 melanoma
EKVX NSCLC = tested on: EKVX NSCLC
SN12C renal = tested on: SN12C renal
UO-31 renal = tested on: UO-31 renal
TK-10 renal = tested on: TK-10 renal
ACHN renal = tested on: ACHN renal
CAKI-1 renal = tested on: CAKI-1 renal
A498 renal = tested on: A498 renal
CCRF-CEM leukemia = tested on: CCRF-CEM leukemia
MOLT-4 leukemia = tested on: MOLT-4 leukemia

Question: What does the source list for `CC(C)OC(=O)Nc1cc(F)ccc1F`?
Answer: growth (SK-MEL-2 melanoma): 112%; growth (EKVX NSCLC): 98.8%; growth (SN12C renal): 99.5%; growth (UO-31 renal): 89.7%; growth (TK-10 renal): 97.7%; growth (ACHN renal): 100%; growth (CAKI-1 renal): 96.5%; growth (A498 renal): 96.9%; growth (CCRF-CEM leukemia): 103%; growth (MOLT-4 leukemia): 101%

Question: What does the source list for `Cc1ccc(N)c(O)c1`?
Answer: growth (SK-MEL-2 melanoma): 100%; growth (EKVX NSCLC): 98.6%; growth (SN12C renal): 115%; growth (UO-31 renal): 84.5%; growth (TK-10 renal): 158%; growth (ACHN renal): 91%; growth (CAKI-1 renal): 94.8%; growth (A498 renal): 50.7%; growth (CCRF-CEM leukemia): 77.9%; growth (MOLT-4 leukemia): 106%

Question: Which growth (SK-MEL-2 melanoma) does the source give for `Cc1cc(C)c(-c2cc(O)c(-c3c(C)cc(C)cc3C)cc2O)c(C)c1` here?
Answer: 66%

Question: And the growth (EKVX NSCLC)?
Answer: 53.9%

Question: And the growth (SN12C renal)?
Answer: 65.5%

Question: And the growth (UO-31 renal)?
Answer: 62.1%

Question: What about the growth (TK-10 renal) of the same compound?
Answer: 56.3%

Question: What about the growth (ACHN renal) of the same compound?
Answer: 38.3%

Question: What about the growth (CAKI-1 renal) of the same compound?
Answer: 40.4%

Question: And the growth (A498 renal)?
Answer: 5.72% (active)

Question: And the growth (CCRF-CEM leukemia)?
Answer: 18.5%

Question: What about the growth (MOLT-4 leukemia) of the same compound?
Answer: 47.9%

Question: How did the growth (SK-MEL-2 melanoma) turn out when `CC(C)CCSC1=CC(=O)c2ccccc2C1=O` was run?
Answer: 83.1%

Question: What about the growth (EKVX NSCLC) of the same compound?
Answer: 81%

Question: What about the growth (SN12C renal) of the same compound?
Answer: 90.2%

Question: What about the growth (UO-31 renal) of the same compound?
Answer: -63.5% (active)

Question: And the growth (TK-10 renal)?
Answer: 103%

Question: What about the growth (ACHN renal) of the same compound?
Answer: 11.2%

Question: And the growth (CAKI-1 renal)?
Answer: 21.1%

Question: What about the growth (A498 renal) of the same compound?
Answer: 98.4%

Question: And the growth (CCRF-CEM leukemia)?
Answer: 0.242% (active)

Question: What about the growth (MOLT-4 leukemia) of the same compound?
Answer: 16%

Question: For `O=C(O)c1cccc(CN2CCN(c3cc4c(cc3F)c(=O)c(C(=O)O)cn4C3CC3)CC2)c1O`, which growth (SK-MEL-2 melanoma) is on record?
Answer: 101%

Question: And the growth (EKVX NSCLC)?
Answer: 100%

Question: What about the growth (SN12C renal) of the same compound?
Answer: 102%

Question: What about the growth (UO-31 renal) of the same compound?
Answer: 81.6%

Question: And the growth (TK-10 renal)?
Answer: 96.6%

Question: What about the growth (ACHN renal) of the same compound?
Answer: 103%

Question: What about the growth (CAKI-1 renal) of the same compound?
Answer: 88.7%

Question: And the growth (A498 renal)?
Answer: 106%

Question: What about the growth (CCRF-CEM leukemia) of the same compound?
Answer: 101%

Question: What about the growth (MOLT-4 leukemia) of the same compound?
Answer: 105%

Question: For `C=CCCCCCCCCC(=O)OC(C)C`, which growth (SK-MEL-2 melanoma) is on record?
Answer: 101%

Question: And the growth (EKVX NSCLC)?
Answer: 101%

Question: And the growth (SN12C renal)?
Answer: 105%

Question: What about the growth (UO-31 renal) of the same compound?
Answer: 88.9%

Question: And the growth (TK-10 renal)?
Answer: 101%

Question: And the growth (ACHN renal)?
Answer: 107%

Question: And the growth (CAKI-1 renal)?
Answer: 107%

Question: And the growth (A498 renal)?
Answer: 91.4%

Question: What about the growth (CCRF-CEM leukemia) of the same compound?
Answer: 2.8% (active)

Question: And the growth (MOLT-4 leukemia)?
Answer: 95.2%

Question: Which growth (SK-MEL-2 melanoma) does the source give for `c1cc2ccc3cc2cc1CNCCN1CCNCc2ccc4ccc(cc4c2)CNCCN(CCNC3)CCNCc2ccc3ccc(cc3c2)CNCC1` here?
Answer: -9.83% (active)

Question: And the growth (EKVX NSCLC)?
Answer: 48.7%

Question: And the growth (SN12C renal)?
Answer: 1.52% (active)

Question: And the growth (UO-31 renal)?
Answer: 82.4%

Question: What about the growth (TK-10 renal) of the same compound?
Answer: 75.2%

Question: And the growth (ACHN renal)?
Answer: 91.2%

Question: What about the growth (CAKI-1 renal) of the same compound?
Answer: 93.8%

Question: And the growth (A498 renal)?
Answer: 100%

Question: And the growth (CCRF-CEM leukemia)?
Answer: 51%

Question: And the growth (MOLT-4 leukemia)?
Answer: 8.03% (active)

Question: `C=C(C)[C@@H]1CC[C@]2(C(=O)N3CCN(C)CC3)CC[C@]3(C)[C@H](CC[C@@H]4[C@@]5(C)C/C(=C/c6ccncc6)[C@H](O)C(C)(C)[C@@H]5CC[C@]43C)[C@@H]12` was tested. Which growth (SK-MEL-2 melanoma) did it give?
Answer: -60.1% [100 µM] (active)

Question: What about the growth (EKVX NSCLC) of the same compound?
Answer: -1.55% [100 µM] (active)

Question: What about the growth (SN12C renal) of the same compound?
Answer: -44.2% [100 µM] (active)

Question: And the growth (UO-31 renal)?
Answer: -61.4% [100 µM] (active)

Question: And the growth (TK-10 renal)?
Answer: 22% [100 µM]

Question: What about the growth (ACHN renal) of the same compound?
Answer: -0.441% [100 µM] (active)

Question: And the growth (CAKI-1 renal)?
Answer: 12.1% [100 µM]

Question: What about the growth (A498 renal) of the same compound?
Answer: -28.9% [100 µM] (active)

Question: And the growth (CCRF-CEM leukemia)?
Answer: -5.24% [100 µM] (active)

Question: What about the growth (MOLT-4 leukemia) of the same compound?
Answer: -24.4% [100 µM] (active)

Question: For `O=C(Nc1cc(-c2cccnc2)nc(NCCCN2CCOCC2)n1)c1cc(Br)cc(C(F)(F)F)c1`, which growth (SK-MEL-2 melanoma) is on record?
Answer: 81.3%

Question: What about the growth (EKVX NSCLC) of the same compound?
Answer: 77.4%

Question: And the growth (SN12C renal)?
Answer: 67.2%

Question: And the growth (UO-31 renal)?
Answer: 42%

Question: What about the growth (TK-10 renal) of the same compound?
Answer: 65.4%

Question: And the growth (ACHN renal)?
Answer: 75.6%

Question: What about the growth (CAKI-1 renal) of the same compound?
Answer: 61.8%

Question: What about the growth (A498 renal) of the same compound?
Answer: 53.7%

Question: What about the growth (CCRF-CEM leukemia) of the same compound?
Answer: 42.8%

Question: And the growth (MOLT-4 leukemia)?
Answer: 45.1%

Question: With `Cn1ncc2c(Nc3ccc(O)cc3)nc(Cl)nc21` as the compound, how does the growth (SK-MEL-2 melanoma) read?
Answer: 106%

Question: And the growth (EKVX NSCLC)?
Answer: 87.8%

Question: What about the growth (SN12C renal) of the same compound?
Answer: 96.8%

Question: And the growth (UO-31 renal)?
Answer: 84%

Question: And the growth (TK-10 renal)?
Answer: 102%

Question: What about the growth (ACHN renal) of the same compound?
Answer: 88%

Question: And the growth (CAKI-1 renal)?
Answer: 92.9%

Question: What about the growth (A498 renal) of the same compound?
Answer: 111%

Question: And the growth (CCRF-CEM leukemia)?
Answer: 92.1%

Question: And the growth (MOLT-4 leukemia)?
Answer: 94.2%

Question: How did the growth (SK-MEL-2 melanoma) turn out when `CCCCC(CCCCCC(CCCC)C1NC(C)Cc2cc(OC)c(OC)cc21)C1NC(C)Cc2cc(OC)c(OC)cc21` (stereo not given) was run?
Answer: -81.9% (active)

Question: What about the growth (EKVX NSCLC) of the same compound?
Answer: -61.2% (active)

Question: What about the growth (SN12C renal) of the same compound?
Answer: -21.3% (active)

Question: And the growth (UO-31 renal)?
Answer: -83.5% (active)

Question: And the growth (TK-10 renal)?
Answer: -94.5% (active)

Question: And the growth (ACHN renal)?
Answer: -100% (active)

Question: What about the growth (CAKI-1 renal) of the same compound?
Answer: -63.9% (active)

Question: And the growth (A498 renal)?
Answer: -12.3% (active)

Question: What about the growth (CCRF-CEM leukemia) of the same compound?
Answer: -43.3% (active)

Question: And the growth (MOLT-4 leukemia)?
Answer: -63% (active)

Question: Which results are given for `O=S(=O)(NCCNc1nccc(-c2c(-c3cccc(F)c3)nc3occn23)n1)c1ccc(C(F)(F)F)cc1`?
Answer: growth (SK-MEL-2 melanoma): 92.2%; growth (EKVX NSCLC): 84.2%; growth (SN12C renal): 84.8%; growth (UO-31 renal): 57.1%; growth (TK-10 renal): 97.5%; growth (ACHN renal): 87.7%; growth (CAKI-1 renal): 68.9%; growth (A498 renal): 78%; growth (CCRF-CEM leukemia): 84%; growth (MOLT-4 leukemia): 52.9%
